# From the supplement of paper PMC8728848
# Shown is part of a subset that was picked to be rich in the strongest signals.
# B1: rAAL-2 (Agrocybe aegerita) (protein)
# chain: MTSNVITQDLPIPVASRGFADIVGFGLDGVVIGRNAVNLQPFLAVKNFAQNAGGWLTTKHVRLIADTTGTGKGDIVGFGNAGVYVSVNNGKNTFADPPKMVIANFGYDAGGWRVEKHLRYLADIRKIGRADIIGFGEKGVLVSRNNGGLNFGPATLVLKDFGYDAGGWRLDRHLRFLADVTGNGHLDIVGFGDKHVFISRNNGDGTFAPAKSVIDNFCIDAGGWKIGDHPRFVADLTGDGTADIIGCGKAGCWVALNNGGGVFGQVKLVINDFGTDKGWQAAKHPRFIADLTGNGRGDVVGFGNAGVYVALNNGDGTFQSAKLVLKDFGVQQGWTVSKHRRFVVDLTGDGCADIIGFGEKETLVSYNDGKGNFGPVKALTNDFSFSGGKWAPETTVCWMANLDSSRH
# Tests used:
# Test in all cases: glycan array binding signal (z-score within array); higher = stronger binding
# Settings in all cases: glycan notation: IUPAC condensed, linker removed
# [1] = target: Fuc(a1-2)Gal(b1-4)GlcNAc(b1-3)Gal(b1-4)GlcNAc(b1-2)Man(a1-3)[Fuc(a1-2)Gal(b1-4)GlcNAc(b1-3)Gal(b1-4)GlcNAc(b1-2)Man(a1-6)]Man(b1-4)GlcNAc(b1-4)GlcNAc
# In short: (§1)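 Arrays were curated from the Consortium for Functional Glycomics database, 3228 in total, and kept only where the protein sequence was available. Binding is expressed as a within-array Z-score. This score was averaged across arrays of the same protein sequence at different concentrations or buffers and across linkers, and negative values can be read as non-binding.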
# [2] = target: Fuc(a1-2)[Gal(a1-3)]Gal
# In short: as §1
# [3] = target: Fuc(a1-2)[Gal(a1-3)]Gal(b1-3)GalNAc(b1-3)Gal(a1-4)Gal(b1-4)Glc
# In short: as §1
# [4] = target: Fuc(a1-2)[GalNAc(a1-3)]Gal
# In short: as §1
# [5] = target: Gal(a1-3)Gal(b1-3)GlcNAc(b1-3)GalNAc
# In short: as §1
# [6] = target: Gal(a1-3)Gal(b1-4)GlcNAc(b1-3)GalNAc
# In short: as §1
# [7] = target: Gal(a1-4)Gal(b1-4)GlcNAc(b1-2)Man(a1-3)[Gal(a1-4)Gal(b1-4)GlcNAc(b1-2)Man(a1-6)]Man(b1-4)GlcNAc(b1-4)GlcNAc
# In short: as §1
# [8] = target: Gal(b1-3)GlcNAc(b1-3)Gal(b1-4)GlcNAc(b1-6)[Gal(b1-3)GlcNAc(b1-3)]Gal(b1-4)Glc
# In short: as §1
# [9] = target: Gal(b1-3)[Fuc(a1-4)]GlcNAc(b1-6)GalNAc
# In short: as §1
# [10] = target: Gal(b1-4)GlcNAc(b1-2)Man
# In short: as §1
# [11] = target: Gal(b1-4)GlcNAc(b1-2)Man(a1-3)[Gal(b1-4)GlcNAc(b1-2)Man(a1-6)][Gal(b1-4)GlcNAc(b1-4)]Man(b1-4)GlcNAc(b1-4)[Fuc(a1-6)]GlcNAc
# In short: as §1
# [12] = target: Gal(b1-4)GlcNAc(b1-2)Man(a1-3)[Gal(b1-4)GlcNAc(b1-2)Man(a1-6)][GlcNAc(b1-4)]Man(b1-4)GlcNAc(b1-4)[Fuc(a1-6)]GlcNAc
# In short: as §1
# [13] = target: Gal(b1-4)GlcNAc(b1-2)Man(a1-3)[Gal(b1-4)GlcNAc(b1-2)][GlcNAc(b1-4)]Man(b1-4)GlcNAc(b1-4)GlcNAc
# In short: as §1
# [14] = target: Gal(b1-4)GlcNAc(b1-3)Gal(b1-4)Glc
# In short: as §1
# [15] = target: Gal(b1-4)GlcNAc(b1-3)Gal(b1-4)GlcNAc(b1-3)Gal(b1-4)GlcNAc
# In short: as §1
# [16] = target: Gal(b1-4)GlcNAc(b1-3)Gal(b1-4)GlcNAc(b1-3)Gal(b1-4)GlcNAc(b1-3)Gal(b1-4)GlcNAc(b1-3)Gal(b1-4)GlcNAc(b1-2)Man(a1-3)[Gal(b1-4)GlcNAc(b1-3)Gal(b1-4)GlcNAc(b1-3)Gal(b1-4)GlcNAc(b1-3)Gal(b1-4)GlcNAc(b1-3)Gal(b1-4)GlcNAc(b1-2)Man(a1-6)]Man(b1-4)GlcNAc(b1-4)GlcNAc
# In short: as §1
# [17] = target: Gal(b1-4)GlcNAc(b1-3)Gal(b1-4)GlcNAc(b1-3)Gal(b1-4)GlcNAc(b1-3)Gal(b1-4)GlcNAc(b1-3)Gal(b1-4)GlcNAc(b1-2)[Gal(b1-4)GlcNAc(b1-3)Gal(b1-4)GlcNAc(b1-3)Gal(b1-4)GlcNAc(b1-3)Gal(b1-4)GlcNAc(b1-3)Gal(b1-4)GlcNAc(b1-6)]Man(a1-6)[Gal(b1-4)GlcNAc(b1-3)Gal(b1-4)GlcNAc(b1-3)Gal(b1-4)GlcNAc(b1-3)Gal(b1-4)GlcNAc(b1-3)Gal(b1-4)GlcNAc(b1-2)Man(a1-3)]Man(b1-4)GlcNAc(b1-4)[Fuc(a1-6)]GlcNAc
# In short: as §1
# [18] = target: Gal(b1-4)GlcNAc(b1-3)Gal(b1-4)GlcNAc(b1-3)[Gal(b1-4)GlcNAc(b1-3)Gal(b1-4)GlcNAc(b1-6)]GalNAc
# In short: as §1
# [19] = target: Gal3S(b1-4)GlcNAc6S
# In short: as §1
# [20] = target: GalNAc(b1-4)GlcNAc6S
# In short: as §1
# [21] = target: GlcNAc(a1-3)Gal(b1-4)GlcNAc
# In short: as §1
# [22] = target: GlcNAc(a1-4)Gal(b1-3)GlcNAc
# In short: as §1
# [23] = target: GlcNAc(a1-4)Gal(b1-4)GlcNAc(b1-3)Gal(b1-4)Glc
# In short: as §1
# [24] = target: GlcNAc(a1-4)Gal(b1-4)GlcNAc(b1-3)Gal(b1-4)GlcNAc(b1-3)Gal(b1-4)GlcNAc
# In short: as §1
# [25] = target: GlcNAc(a1-4)Gal(b1-4)GlcNAc(b1-3)Gal(b1-4)[Fuc(a1-3)]GlcNAc(b1-3)Gal(b1-4)[Fuc(a1-3)]GlcNAc
# In short: as §1
# [26] = target: GlcNAc(b1-2)Man(a1-3)[GlcNAc(b1-4)][GlcNAc(b1-2)Man(a1-6)]Man(b1-4)GlcNAc(b1-4)[Fuc(a1-6)]GlcNAc
# In short: as §1
# [27] = target: GlcNAc(b1-3)Gal(b1-4)GlcNAc
# In short: as §1
# [28] = target: GlcNAc(b1-3)Gal(b1-4)GlcNAc(b1-3)Gal(b1-4)GlcNAc(b1-2)Man(a1-3)[GlcNAc(b1-3)Gal(b1-4)GlcNAc(b1-3)Gal(b1-4)GlcNAc(b1-2)Man(a1-6)]Man(b1-4)GlcNAc(b1-4)GlcNAc
# In short: as §1
# [29] = target: GlcNAc(b1-3)Gal(b1-4)GlcNAc(b1-3)Gal(b1-4)GlcNAc(b1-2)Man(a1-3)[GlcNAc(b1-3)Gal(b1-4)GlcNAc(b1-3)Gal(b1-4)GlcNAc(b1-2)Man(a1-6)]Man(b1-4)GlcNAc(b1-4)[Fuc(a1-6)]GlcNAc
# In short: as §1
# [30] = target: GlcNAc(b1-3)Gal(b1-4)GlcNAc(b1-3)Gal(b1-4)GlcNAc(b1-3)Gal(b1-4)GlcNAc(b1-2)Man(a1-3)[GlcNAc(b1-3)Gal(b1-4)GlcNAc(b1-3)Gal(b1-4)GlcNAc(b1-3)Gal(b1-4)GlcNAc(b1-2)Man(a1-6)]Man(b1-4)GlcNAc(b1-4)[Fuc(a1-6)]GlcNAc
# In short: as §1
binder,measurement,setting,value
B1,glycan array binding signal (z-score),[1],-0.083
same,glycan array binding signal (z-score),[2],-0.221
same,glycan array binding signal (z-score),[3],0.126
same,glycan array binding signal (z-score),[4],-0.342
same,glycan array binding signal (z-score),[5],-0.274
same,glycan array binding signal (z-score),[6],-0.36
same,glycan array binding signal (z-score),[7],0.062
same,glycan array binding signal (z-score),[8],-0.234
same,glycan array binding signal (z-score),[9],-0.064
same,glycan array binding signal (z-score),[10],-0.16
same,glycan array binding signal (z-score),[11],-0.282
same,glycan array binding signal (z-score),[12],-0.482
same,glycan array binding signal (z-score),[13],-0.266
same,glycan array binding signal (z-score),[14],-0.317
same,glycan array binding signal (z-score),[15],-0.113
same,glycan array binding signal (z-score),[16],-0.319
same,glycan array binding signal (z-score),[17],0.032
same,glycan array binding signal (z-score),[18],0.004
same,glycan array binding signal (z-score),[19],-0.11
same,glycan array binding signal (z-score),[20],-0.107
same,glycan array binding signal (z-score),[21],4.67
same,glycan array binding signal (z-score),[22],3.84
same,glycan array binding signal (z-score),[23],4.64
same,glycan array binding signal (z-score),[24],6.15
same,glycan array binding signal (z-score),[25],3.9
same,glycan array binding signal (z-score),[26],-0.068
same,glycan array binding signal (z-score),[27],4.11
same,glycan array binding signal (z-score),[28],3.92
same,glycan array binding signal (z-score),[29],4.05
same,glycan array binding signal (z-score),[30],4.52
